In PubChem BioAssay:

Test: E. coli acrAB mutant growth effects, primary screen, E. coli filamentation inducers, strain DRC39, OD650, 48 h (AID 1179);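 also: screen aims at cell division blockers that make cells filament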
Conditions: E. coli DRC39 delta-acrAB growth, higher = more signal, called active from +8 up or from −8 down

z-score, inactive:
C=C(COC)C(=O)CC[C@H](OC(=O)c1cccnc1)c1ccccc1OCCO -0.285
C=CCC(OC(C)=O)[C@@H]1[C@@H](N(Cc2cc3ccccc3o2)C(=O)c2ccc(C)cc2)c2cc(OCCCO)ccc2N1C(=O)c1ccc(-c2ccccc2)cc1 (some centres not stated) 1.35
NC(=O)[C@]1(Cc2ccccc2)N=C(c2ccc(OCCCO)cc2)O[C@@H]1c1ccccc1 -1.24
[N-]=[N+]=NCc1ccccc1C[C@]1(C(=O)NCCN2CCOCC2)N=C(c2ccc(OCCCO)cc2)O[C@H]1c1ccccc1CN=[N+]=[N-] 0.844
CCOC(=O)C1=CC[C@@H](c2cccc(Cl)c2)N(S(=O)(=O)c2ccc(C)cc2)[C@H]1c1ccc(C#N)cc1 -0.314
O=c1cccc(-c2ccccc2)o1 0.0997
CC(=O)NCCCC[C@@H]1NC(=O)[C@@H]2C[C@H](C(=O)NCc3ccc(F)cc3)[C@H](c3ccc(O)cc3)N2C1=O -0.598
O=C1OCCC=C[C@H]2OC34C=CCN(c5ccc6ccccc6c5)C(=O)[C@H]3N(CCCCCCO)C(=O)[C@@H]4C12 (some centres not stated) 1.29
O=C1OCCC/C=C\[C@H]2OC34C=CCN(Cn5nnc6ccccc65)C(=O)[C@H]3N(CCCO)C(=O)[C@@H]4C12 (some centres not stated) 0.0024
CC(C)OC(=O)C1=CCC(c2cccc(Cl)c2)O1 (configuration not stated) 0.143
O=C1[C@H]2C=C(Br)[C@H](C[C@@H]2OCCOCCO)[C@@]12CO2 -1.05
O=c1cccc(-c2ccc3ccccc3c2)o1 0.159
